# From PubChem BioAssay (NCATS)
# Results filed as inconclusive are left out. Calls of active or inactive are those of the source. The call rests on the fitted dose curve; in most records, active means well fitted cell-killing curve with a large enough effect; inconclusive means small, poorly fitted or top-dose-only effect; inactive means flat fitted curve, though single readings scatter.
# Experiment: qHTS assay to identify small molecule inhibitors of chordoma cells - UCH-2 (AID 1259356)
# Conditions: UCH-2 chordoma viability, CellTiter-Glo ATP luminescence, 48 h; series mostly up to 46.1 µM; activity change, negative = inhibition: at the top concentration
# Description: NIH Chemical Genomics Center [NCGC]
# Chordoma is a rare and slow growing tumor that can occur anywhere along the spine, from the base of the skull to the tailbone. Current treatment options for chordoma is surgery and radiation therapy for those who are not candidates for surgery. But chordomas tend to return in the same location or surrounding areas of the original tumor after surgery and/or radiation. Chemotherapy can slow down the progression of the tumor. As chordoma is slow growing, the general cytotoxic agents that kill fast growing cells are ineffective, and some patients have been reported to respond to molecularly targeted drugs.
# NCATS Pharmaceutical Collection (NPC) containing approximately 3000 clinically approved and investigational drugs were used to screen at 15 concentrations in a chordoma cell lines, UCH-2, to identify small molecule compounds that can inhibit chordoma cell growth.
# NCGC Assay Protocol Summary:
# Human chordoma cell line UCH-2 was dispensed at 800 per well in 4uL of culture medium into white solid bottom 1536-well plates (Corning Life Sciences, Corning, NY) using a Multidrop Combi (Thermo Scientific, Waltham, MA) dispenser. The assay plates were incubated at 37 C and 5% CO2 for an overnight, and then 23nL of compounds dissolved in DMSO and positive control were transferred using a Pintool station (Wako, San Diego, CA). Compound treatment was followed by the addition of 1uL of the combination compounds (1uM Auranofin, 500nM each of Camptothecin, Doxorubicin, Rubitecan, and Topotecan) and assay medium to each well of the assay plates using Flying Reagent Dispenser (FRD, Aurora Discovery, San Diego, CA). The assay plates were incubated at 37 C and 5% CO2 for 48hr. Then 5uL of CellTiter-Glo reagent (Promega Corporation, Madison, WI) was added to each well of the assay plates using FRD. After 30min incubation at room temperature, the luminescence signal was quantified using a ViewLux plate reader (PerkinElmer, Shelton, CT).
# On the % scale 0 is the no-effect control and ±100 the full control effect.
row,Structure (SMILES),"activity change, negative = inhibition"
1,CN1CCC(=C2c3ccccc3Sc3ccccc32)CC1,6.27% (inactive)
2,O=C1OC(c2ccc(O)cc2)(c2ccc(O)cc2)c2ccccc21,10.1% (inactive)
3,CCCCC1=NC2(CCCC2)C(=O)N1Cc1ccc(-c2ccccc2-c2nn[nH]n2)cc1,0.487% (inactive)
4,CN(C)CCOc1ccccc1Cc1ccccc1,-17.3% (inactive)
5,CC[N+](CC)(CCNC(=O)C(=O)NCC[N+](CC)(CC)Cc1ccccc1Cl)Cc1ccccc1Cl,26.2% (inactive)
6,CN(C/C=C/c1ccccc1)Cc1cccc2ccccc12,16.7% (inactive)
7,CC(=O)Oc1ccc(C(=C2CCCCC2)c2ccc(OC(C)=O)cc2)cc1,-2.17% (inactive)
8,C[C@]12CC[C@@H]3c4ccc(O)cc4CC[C@H]3[C@@H]1CC[C@@H]2O,9.92% (inactive)
9,CNCC[C@@H](Oc1ccccc1C)c1ccccc1,-25.8% (inactive)
10,NC[C@H]1O[C@H](O[C@H]2[C@H](O[C@@H]3O[C@H](CO)[C@@H](O)[C@H]3O)C(O)[C@H](N)C[C@@H]2N)[C@H](N)[C@@H](O)[C@@H]1O (stereo not given in full),0.797% [at 20.6 µM] (inactive)
11,CC(CCc1ccccc1)NCC(O)c1ccc(O)c(C(N)=O)c1 (stereo not given),-2.33% (inactive)
12,C=CCc1ccc(O)c(OC)c1,6.71% (inactive)
13,CCCn1c(=O)[nH]c(=O)c2[nH]cnc21,-1.53% (inactive)
14,O=C(O)c1cc2cc(Cc3cccnc3)ccc2o1,0.993% (inactive)
15,CC(=O)[C@H]1CC[C@H]2[C@@H]3C[C@H](C)C4=CC(=O)CC[C@]4(C)[C@H]3[C@@H](O)C[C@]12C,7.69% [at 20.6 µM] (inactive)
16,CN1[C@@H]2CC[C@H]1CC(OC(=O)c1c[nH]c3ccccc13)C2 (stereo not given in full),8.84% (inactive)
17,C/C=C(/C(=C/C)c1ccc(O)cc1)c1ccc(O)cc1,8.07% [at 20.6 µM] (inactive)
18,C[C@]12CCC(=O)C=C1CC[C@H]1[C@@H]3CC[C@](O)(C(=O)CO)[C@@]3(C)C[C@H](O)[C@@]12F,0.127% (inactive)
19,CCCCCCCCCCOCC(O)CN (stereo not given),-18.3% (inactive)
20,N[C@@H](Cc1cnc[nH]1)C(=O)O,5.22% (inactive)

row,Structure (SMILES),"activity change, negative = inhibition"
1,CCOC(=O)n1ccn(C)c1=S,6.96% [at 20.6 µM] (inactive)
2,CC[C@H](C)C(=O)O[C@H]1CCC=C2C=C[C@H](C)[C@H](CC[C@@H]3C[C@@H](O)CC(=O)O3)[C@H]21,-2.14% (inactive)
3,Cc1ccc(C(=O)C(C)CN2CCCCC2)cc1 (stereo not given),6.42% (inactive)
4,CC(=O)O[C@H]1C[C@@H]2CC[C@@H]3[C@H](CC[C@@]4(C)[C@H]3C[C@H]([N+]3(C)CCCCC3)[C@@H]4OC(C)=O)[C@@]2(C)C[C@@H]1[N+]1(C)CCCCC1,0% (inactive)
5,Cc1cc(O)c(C(C)C)cc1Cl,10.6% (inactive)
6,CCC(NC(C)C)C(O)c1ccc(O)c(O)c1 (stereo not given),-4.84% (inactive)
7,CN1CCCC(CC2c3ccccc3Sc3ccccc32)C1 (stereo not given),-0.606% [at 20.6 µM] (inactive)
8,CCOc1ccc2nc3cc(N)ccc3c(N)c2c1,7.62% (inactive)
9,C[C@]12CC[C@@H]3c4ccc(O)cc4CC[C@H]3[C@@H]1C[C@@H](O)[C@@H]2O,3.88% (inactive)
10,COc1ccc(C2C(=O)c3ccccc3C2=O)cc1,6.58% (inactive)
11,CC(=O)O[C@]1(C(C)=O)CC[C@H]2[C@@H]3C[C@H](C)C4=CC(=O)CC[C@]4(C)[C@H]3CC[C@@]21C,-3.41% (inactive)
12,C[C@H]1[C@H](NC(=O)/C(=N/OC(C)(C)C(=O)O)c2csc(N)n2)C(=O)N1S(=O)(=O)O (stereo in doubt),0.589% [at 20.6 µM] (inactive)
13,CC(=O)OCC(=O)NCCCOc1cccc(CN2CCCCC2)c1,-13.5% (inactive)
14,NC(=O)C(=O)N/N=C/c1ccc([N+](=O)[O-])o1,-10.3% (inactive)
15,COc1ccc(/C=C/C(=O)c2ccc(OC)cc2OC)cc1,-3.26% (inactive)
16,CCOc1ccc(Cc2nccc3cc(OCC)c(OCC)cc23)cc1OCC,10.3% [at 20.6 µM] (inactive)
17,NCCCC[C@H](N[C@@H](CCc1ccccc1)C(=O)O)C(=O)N1CCC[C@H]1C(=O)O,-0.661% [at 20.6 µM] (inactive)
18,N[C@H](CO)C(=O)O,-1.74% (inactive)
19,CCCN1CCCC[C@H]1C(=O)Nc1c(C)cccc1C,-4.5% (inactive)
20,COc1cc(C(=S)N2CCOCC2)cc(OC)c1OC,-0.752% (inactive)
